PubChem BioAssay (EPA / NIEHS)
Several values for one entry are separate records, joined by “and”; a condition that tells them apart may be missing. Equal entries are not always repeated. Records with an inconclusive call do not appear. Activity calls are given as the source filed them. How the source made its calls: active means hit-call score of the fitted dose curve at least 0.9, where 1 is the maximum; inconclusive means response in the unintended direction; inactive means score below 0.9.

Key:
[1] = target: sheep Cyclooxygenase-1 (Cox1), PTGS1 (gene 443551) (UniProt P05979); assay: NVS_ENZ_oCOX1: NovaScreen (NVS) Enzymatic Assay for sheep Cyclooxygenase-1 (Cox1) (AID 2283239);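 further: actives reduce cyclooxygenase activity so potencies are for inhibitors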
sheep Cyclooxygenase-1 (Cox1), PTGS1 (gene 443551), sequence (P05979 whole entry, looked up): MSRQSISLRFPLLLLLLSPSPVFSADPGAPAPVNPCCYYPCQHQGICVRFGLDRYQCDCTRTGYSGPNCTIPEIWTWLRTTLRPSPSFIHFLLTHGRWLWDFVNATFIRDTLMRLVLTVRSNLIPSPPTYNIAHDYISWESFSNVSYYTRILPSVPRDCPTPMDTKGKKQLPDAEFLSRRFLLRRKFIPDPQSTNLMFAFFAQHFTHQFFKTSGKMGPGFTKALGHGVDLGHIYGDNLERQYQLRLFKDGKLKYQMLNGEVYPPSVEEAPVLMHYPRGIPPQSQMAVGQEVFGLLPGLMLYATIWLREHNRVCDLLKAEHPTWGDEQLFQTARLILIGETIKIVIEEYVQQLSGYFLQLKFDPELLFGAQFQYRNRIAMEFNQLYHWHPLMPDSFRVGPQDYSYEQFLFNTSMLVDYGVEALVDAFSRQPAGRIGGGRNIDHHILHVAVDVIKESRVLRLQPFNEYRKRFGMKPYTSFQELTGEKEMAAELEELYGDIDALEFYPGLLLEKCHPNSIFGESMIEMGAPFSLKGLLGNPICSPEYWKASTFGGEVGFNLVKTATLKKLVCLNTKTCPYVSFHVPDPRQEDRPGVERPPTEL
In short: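 Tested in duplicate at 25 uM, then in concentration series if active, against seminal vesicle extract from sheep. Enzyme activity was measured colorimetrically at 0.66 hour and normalised to DMSO.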

[2] = target: guinea pig Opioid, Kappa 1 Receptor (OpiateK), OPRK1 (gene 100135587) (UniProt P41144); assay: NVS_GPCR_gOpiateK: NovaScreen (NVS) G Protein-Coupled Receptor Assay for guinea pig Opioid, Kappa 1 Receptor (OpiateK) (AID 2283252);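 further: radioligand displacement from kappa opioid receptor in guinea pig cerebellar membranes; active means reduced radioligand binding relative to DMSO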
guinea pig Opioid, Kappa 1 Receptor (OpiateK), OPRK1 (gene 100135587), sequence (P41144 whole entry, looked up): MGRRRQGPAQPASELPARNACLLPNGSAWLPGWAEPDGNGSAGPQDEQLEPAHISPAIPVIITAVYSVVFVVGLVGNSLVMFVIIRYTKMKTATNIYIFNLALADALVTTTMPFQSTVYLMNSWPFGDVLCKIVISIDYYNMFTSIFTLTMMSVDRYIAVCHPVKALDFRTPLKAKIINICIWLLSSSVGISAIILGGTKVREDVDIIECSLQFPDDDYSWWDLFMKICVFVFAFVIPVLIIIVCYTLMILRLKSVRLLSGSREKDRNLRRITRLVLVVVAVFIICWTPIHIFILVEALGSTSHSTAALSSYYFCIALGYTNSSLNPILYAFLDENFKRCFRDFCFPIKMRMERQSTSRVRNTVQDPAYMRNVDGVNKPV
In short: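 Cell-free tissue prep: guinea pig cerebellar membranes, radioligand displacement, 2 h incubation. Readout: filtration plus scintillation counting. Primary single-point 25 uM duplicate; actives retested in concentration series; DMSO negative control.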

[3] = target: human Adenosine A2a Receptor (AdoRA2a), ADORA2A (gene 135) (UniProt P29274); assay: NVS_GPCR_hAdoRA2a: NovaScreen (NVS) G Protein-Coupled Receptor Assay for human Adenosine A2a Receptor (AdoRA2a) (AID 2283256)
In short: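 Compounds screened in duplicate at 25 uM, with actives followed up in concentration series, for displacement of a radioligand from HEK293-derived receptor protein. Bound counts read by filter scintillation at 1.5 hours, DMSO as baseline.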

[4] = target: rabbit Imidazoline 2 Central (I2C), CKB (gene 100009085) (UniProt P00567); assay: NVS_ENZ_rabI2C: NovaScreen (NVS) Enzymatic Assay for rabbit Imidazoline 2 Central (I2C) (AID 2283228)
rabbit Imidazoline 2 Central (I2C), CKB (gene 100009085), sequence (P00567 whole entry, looked up): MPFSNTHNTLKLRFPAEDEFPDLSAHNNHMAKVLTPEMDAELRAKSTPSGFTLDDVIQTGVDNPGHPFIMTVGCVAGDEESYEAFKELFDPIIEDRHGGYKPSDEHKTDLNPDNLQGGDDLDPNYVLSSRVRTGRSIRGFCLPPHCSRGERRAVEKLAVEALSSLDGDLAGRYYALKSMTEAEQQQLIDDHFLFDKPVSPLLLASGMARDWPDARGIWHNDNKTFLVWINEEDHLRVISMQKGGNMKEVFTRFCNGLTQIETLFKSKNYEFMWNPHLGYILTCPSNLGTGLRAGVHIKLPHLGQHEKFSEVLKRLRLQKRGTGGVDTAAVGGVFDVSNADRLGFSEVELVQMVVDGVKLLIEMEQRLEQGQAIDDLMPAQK
In short: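 Rabbit brain membranes, cell-free; readout by filter-based scintillation counting 1.5 hours after dosing, loss of signal vs DMSO. Initial duplicate test at 25 uM, then concentration-response with 50 uM top concentration.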

[5] = target: sheep Cyclooxygenase-2 (Cox2), PTGS2 (gene 443460) (UniProt P79208); assay: NVS_ENZ_oCOX2: NovaScreen (NVS) Enzymatic Assay for sheep Cyclooxygenase-2 (Cox2) (AID 2283231)
sheep Cyclooxygenase-2 (Cox2), PTGS2 (gene 443460), sequence (P79208 whole entry, looked up): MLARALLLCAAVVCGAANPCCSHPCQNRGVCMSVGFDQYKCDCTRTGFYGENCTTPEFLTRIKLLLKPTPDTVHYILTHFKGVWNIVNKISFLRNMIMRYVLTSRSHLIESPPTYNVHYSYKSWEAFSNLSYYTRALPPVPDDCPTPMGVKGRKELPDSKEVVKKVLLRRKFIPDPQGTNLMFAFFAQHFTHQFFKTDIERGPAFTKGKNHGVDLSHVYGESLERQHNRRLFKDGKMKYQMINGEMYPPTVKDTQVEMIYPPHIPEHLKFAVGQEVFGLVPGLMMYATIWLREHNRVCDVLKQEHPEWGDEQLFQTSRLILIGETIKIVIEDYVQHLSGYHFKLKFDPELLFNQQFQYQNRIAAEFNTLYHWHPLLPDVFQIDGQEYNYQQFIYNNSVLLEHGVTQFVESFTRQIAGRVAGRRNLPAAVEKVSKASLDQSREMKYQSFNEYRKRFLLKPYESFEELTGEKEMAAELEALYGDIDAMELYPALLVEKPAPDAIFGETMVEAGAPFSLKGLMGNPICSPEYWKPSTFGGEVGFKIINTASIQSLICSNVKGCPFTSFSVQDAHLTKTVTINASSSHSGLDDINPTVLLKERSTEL
In short: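 Enzyme from ovine placenta, cell-free; colorimetric absorbance read 0.66 hour after dosing, loss of signal vs DMSO. Screened in duplicate at 25 uM, then concentration-response up to 50 uM.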

[6] = target: rat Constitutive Nitric Oxide Synthase (CNOS), Nos1 (gene 24598) (UniProt P29476); assay: NVS_ENZ_rCNOS: NovaScreen (NVS) Enzymatic Assay for rat Constitutive Nitric Oxide Synthase (CNOS) (AID 2283236)
rat Constitutive Nitric Oxide Synthase (CNOS), Nos1 (gene 24598), sequence (P29476 whole entry, looked up): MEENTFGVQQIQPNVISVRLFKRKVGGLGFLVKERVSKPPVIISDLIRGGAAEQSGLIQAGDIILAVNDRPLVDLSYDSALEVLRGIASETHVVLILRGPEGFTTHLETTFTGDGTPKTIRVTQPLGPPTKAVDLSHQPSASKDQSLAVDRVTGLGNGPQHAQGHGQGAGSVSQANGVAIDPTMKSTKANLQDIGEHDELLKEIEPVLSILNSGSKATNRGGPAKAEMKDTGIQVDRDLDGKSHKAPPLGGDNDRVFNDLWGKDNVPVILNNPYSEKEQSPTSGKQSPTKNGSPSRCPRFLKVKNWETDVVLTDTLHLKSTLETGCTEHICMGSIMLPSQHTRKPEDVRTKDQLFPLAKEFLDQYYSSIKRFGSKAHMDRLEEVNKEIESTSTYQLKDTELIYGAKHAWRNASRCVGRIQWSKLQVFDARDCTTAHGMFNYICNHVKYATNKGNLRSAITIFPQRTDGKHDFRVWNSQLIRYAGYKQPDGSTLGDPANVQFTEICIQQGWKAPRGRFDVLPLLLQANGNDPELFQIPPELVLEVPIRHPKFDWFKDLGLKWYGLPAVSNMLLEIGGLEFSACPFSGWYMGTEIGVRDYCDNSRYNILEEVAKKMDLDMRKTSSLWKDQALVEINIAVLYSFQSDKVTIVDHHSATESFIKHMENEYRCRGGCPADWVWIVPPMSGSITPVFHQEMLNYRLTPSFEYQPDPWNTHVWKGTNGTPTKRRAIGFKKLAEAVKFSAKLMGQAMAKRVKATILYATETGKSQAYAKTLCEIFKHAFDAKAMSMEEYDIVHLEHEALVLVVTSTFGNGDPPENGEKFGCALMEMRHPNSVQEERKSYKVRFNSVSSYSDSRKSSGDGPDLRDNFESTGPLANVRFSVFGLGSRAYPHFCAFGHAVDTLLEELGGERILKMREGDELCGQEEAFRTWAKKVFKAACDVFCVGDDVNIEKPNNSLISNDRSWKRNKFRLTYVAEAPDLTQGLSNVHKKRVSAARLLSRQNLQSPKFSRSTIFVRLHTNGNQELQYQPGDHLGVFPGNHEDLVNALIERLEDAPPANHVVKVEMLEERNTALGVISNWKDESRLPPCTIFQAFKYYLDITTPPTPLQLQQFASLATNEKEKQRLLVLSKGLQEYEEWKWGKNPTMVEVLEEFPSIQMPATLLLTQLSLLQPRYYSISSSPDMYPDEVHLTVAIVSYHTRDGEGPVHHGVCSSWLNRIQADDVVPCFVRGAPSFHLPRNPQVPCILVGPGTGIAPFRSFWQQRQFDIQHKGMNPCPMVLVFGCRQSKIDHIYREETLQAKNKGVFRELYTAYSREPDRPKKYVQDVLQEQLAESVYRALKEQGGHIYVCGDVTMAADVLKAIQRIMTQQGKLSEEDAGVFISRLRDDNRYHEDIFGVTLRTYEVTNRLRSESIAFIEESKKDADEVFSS
In short: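 Single 25 uM duplicate screen, then concentration series to 50 uM for chemicals meeting threshold. Rat brain membrane-derived CNOS activity detected radiometrically by filtration and scintillation counting, 1 h after compound addition; DMSO as baseline.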

[7] = target: bovine Dopamine Receptor (DR), Non-selective Binding, DRD1 (gene 281125) (UniProt Q95136); assay: NVS_GPCR_bDR_NonSelective: NovaScreen (NVS) G Protein-Coupled Receptor Assay for bovine Dopamine Receptor (DR), Non-selective Binding (AID 2283241)
bovine Dopamine Receptor (DR), Non-selective Binding, DRD1 (gene 281125), sequence (Q95136 whole entry, looked up): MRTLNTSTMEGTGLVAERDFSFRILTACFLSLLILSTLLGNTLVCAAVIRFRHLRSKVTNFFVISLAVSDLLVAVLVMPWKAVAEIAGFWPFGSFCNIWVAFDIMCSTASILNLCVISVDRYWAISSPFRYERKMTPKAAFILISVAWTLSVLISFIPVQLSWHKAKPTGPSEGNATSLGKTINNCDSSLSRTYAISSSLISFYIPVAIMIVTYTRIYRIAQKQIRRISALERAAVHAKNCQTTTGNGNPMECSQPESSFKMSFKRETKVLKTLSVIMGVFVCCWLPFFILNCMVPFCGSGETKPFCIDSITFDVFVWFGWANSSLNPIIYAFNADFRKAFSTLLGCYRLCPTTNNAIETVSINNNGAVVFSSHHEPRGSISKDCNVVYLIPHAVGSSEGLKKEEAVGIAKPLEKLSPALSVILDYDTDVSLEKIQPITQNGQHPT
In short: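 Filter-based radioligand binding with bovine striatal membrane, incubated 1 h; DMSO as negative baseline. Initial duplicate single-point test at 25 uM preceded concentration series for actives.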

[8] = tested on: bovine Histamine 1 Receptor (H1), gene 281231; assay: NVS_GPCR_bH1: NovaScreen (NVS) G Protein-Coupled Receptor Assay for bovine Histamine 1 Receptor (H1) (AID 2283246)
In short: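 Hits from a 25 uM duplicate primary screen were retested in concentration series (top 50 uM); binding measured as scintillation-counted displacement of radioligand from bovine cerebellar membranes after 1 h, normalised to DMSO.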

[9] = tested on: guinea pig Leukotriene B4 Receptor (LTB4), gene 100379538; assay: NVS_GPCR_gLTB4: NovaScreen (NVS) G Protein-Coupled Receptor Assay for guinea pig Leukotriene B4 Receptor (LTB4) (AID 2283247)
In short: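 Membranes from guinea pig spleen incubated 2 h with radioligand and compound; bound counts measured by filtration and scintillation. Screened first at 25 uM in duplicate, then actives titrated to a 50 uM top concentration relative to DMSO.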

[10] = tested on: guinea pig Muscarinic, Peripheral (Mperiperal) Receptor, Non-selective Binding, gene 100379235; assay: NVS_GPCR_gMPeripheral_NonSelective: NovaScreen (NVS) G Protein-Coupled Receptor Assay for guinea pig Muscarinic, Peripheral (Mperiperal) Receptor, Non-selective Binding (AID 2283250)
In short: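 Screened in duplicate at 25 uM, hits retested in concentration series to 50 uM max, using bladder membrane radioligand displacement from guinea pig. Filtration and scintillation counting 1 h post-dose, fitted relative to DMSO.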

[11] = target: human Serotonin, 5-Hydroxytryptamine Receptor 5A (5HT5A), HTR5A (gene 3361) (UniProt P47898); assay: NVS_GPCR_h5HT5A: NovaScreen (NVS) G Protein-Coupled Receptor Assay for human Serotonin, 5-Hydroxytryptamine Receptor 5A (5HT5A) (AID 2283251)
human Serotonin, 5-Hydroxytryptamine Receptor 5A (5HT5A), HTR5A (gene 3361), sequence (P47898 whole entry, looked up): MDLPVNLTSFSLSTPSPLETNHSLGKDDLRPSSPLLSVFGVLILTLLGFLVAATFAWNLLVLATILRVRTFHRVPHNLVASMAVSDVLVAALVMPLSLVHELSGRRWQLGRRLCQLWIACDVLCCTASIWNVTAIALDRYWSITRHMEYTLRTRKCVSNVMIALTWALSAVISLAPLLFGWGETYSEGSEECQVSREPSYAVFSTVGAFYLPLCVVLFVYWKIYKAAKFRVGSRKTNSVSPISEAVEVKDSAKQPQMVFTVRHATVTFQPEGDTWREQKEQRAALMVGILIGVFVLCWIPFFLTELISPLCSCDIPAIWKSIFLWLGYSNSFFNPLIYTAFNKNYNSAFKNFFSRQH
In short: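 Membranes from HEK293 cells, radioligand binding read by filtration and scintillation after 1 h. Single-concentration duplicate testing at 25 uM, then concentration-response for actives; positive-direction fitting relative to DMSO.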

[12] = target: human Serotonin, 5-Hydroxytryptamine Receptor 7 (5HT7), HTR7 (gene 3363) (UniProt P34969); assay: NVS_GPCR_h5HT7: NovaScreen (NVS) G Protein-Coupled Receptor Assay for human Serotonin, 5-Hydroxytryptamine Receptor 7 (5HT7) (AID 2283255);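 further: hits reduce specific radioligand binding relative to DMSO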
human Serotonin, 5-Hydroxytryptamine Receptor 7 (5HT7), HTR7 (gene 3363), sequence (P34969 whole entry, looked up): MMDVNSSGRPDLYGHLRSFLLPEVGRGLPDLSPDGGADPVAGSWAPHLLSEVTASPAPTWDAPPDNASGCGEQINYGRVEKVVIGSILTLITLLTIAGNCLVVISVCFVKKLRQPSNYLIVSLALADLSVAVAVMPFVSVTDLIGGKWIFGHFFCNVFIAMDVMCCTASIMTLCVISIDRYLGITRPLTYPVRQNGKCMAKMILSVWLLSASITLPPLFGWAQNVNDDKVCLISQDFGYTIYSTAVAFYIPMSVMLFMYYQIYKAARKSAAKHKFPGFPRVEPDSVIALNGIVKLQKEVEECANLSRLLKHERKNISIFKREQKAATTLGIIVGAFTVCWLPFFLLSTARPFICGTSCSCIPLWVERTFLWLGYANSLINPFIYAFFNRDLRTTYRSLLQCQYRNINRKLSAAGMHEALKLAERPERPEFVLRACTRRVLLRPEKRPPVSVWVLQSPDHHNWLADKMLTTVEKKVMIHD
In short: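 Filter-bound radioactivity counted after 1 h, with loss of specific radioligand binding fitted against DMSO. Membrane protein came from CHO cells expressing human 5HT7. Chemicals were tested first at 25 uM in duplicate, then in concentration series if active.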

[13] = target: human Adrenergic, Alpha 2A Receptor (Adra2A), ADRA2A (gene 150) (UniProt P08913); assay: NVS_GPCR_hAdra2A: NovaScreen (NVS) G Protein-Coupled Receptor Assay for human Adrenergic, Alpha 2A Receptor (Adra2A) (AID 2283257)
In short: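 Displacement of a specific radioligand from HT29 membrane protein was counted by filter scintillation after 1 h. Compounds were screened in duplicate at 25 uM, and actives were retested in concentration series. Fitting was positive-direction against DMSO.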

[14] = target: human Vascular Endothelial Growth Factor Receptor 3 (VEGFR3), FLT4 (gene 2324) (UniProt P35916); assay: NVS_ENZ_hVEGFR3: NovaScreen (NVS) Enzymatic Assay for human Vascular Endothelial Growth Factor Receptor 3 (VEGFR3) (AID 2283229)
In short: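 Chemicals first run in duplicate at 25 uM, with actives re-tested in concentration series to a top of 50 uM. Recombinant VEGFR3 activity measured after 1 h via fluorescence with mobility-shift product separation; inhibition fitted relative to DMSO.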

[15] = target: human Vascular Endothelial Growth Factor Receptor 2 (VEGFR2), KDR (gene 3791) (UniProt P35968); assay: NVS_ENZ_hVEGFR2: NovaScreen (NVS) Enzymatic Assay for human Vascular Endothelial Growth Factor Receptor 2 (VEGFR2) (AID 2283230)
In short: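 Cell-free recombinant VEGFR2 kinase, fluorescent substrate with electrophoretic mobility-shift separation; read 1 h after dosing. Screened at 25 uM in duplicate, hits to concentration-response up to 50 uM; loss-of-signal versus DMSO.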

[16] = target: Adenosine receptor A1 (Bos taurus) (UniProt P28190); assay: NVS_GPCR_bAdoR_NonSelective: NovaScreen (NVS) G Protein-Coupled Receptor Assay for bovine Adenosine Receptor (AdoR), Non-selective Binding (AID 2283244)
In short: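 Cell-free binding with membranes from bovine striatum: radioligand displaced by test chemical, read after 1 h by filtration and scintillation. Single-point 25 uM duplicate primary, 50 uM top concentration in follow-up curves, DMSO baseline.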

[17] = target: guinea pig Leukotriene D4 Receptor (LTD4), CYSLTR1 (gene 100135514) (UniProt Q2NNR5); assay: NVS_GPCR_gLTD4: NovaScreen (NVS) G Protein-Coupled Receptor Assay for guinea pig Leukotriene D4 Receptor (LTD4) (AID 2283248)
guinea pig Leukotriene D4 Receptor (LTD4), CYSLTR1 (gene 100135514), sequence (Q2NNR5 whole entry, looked up): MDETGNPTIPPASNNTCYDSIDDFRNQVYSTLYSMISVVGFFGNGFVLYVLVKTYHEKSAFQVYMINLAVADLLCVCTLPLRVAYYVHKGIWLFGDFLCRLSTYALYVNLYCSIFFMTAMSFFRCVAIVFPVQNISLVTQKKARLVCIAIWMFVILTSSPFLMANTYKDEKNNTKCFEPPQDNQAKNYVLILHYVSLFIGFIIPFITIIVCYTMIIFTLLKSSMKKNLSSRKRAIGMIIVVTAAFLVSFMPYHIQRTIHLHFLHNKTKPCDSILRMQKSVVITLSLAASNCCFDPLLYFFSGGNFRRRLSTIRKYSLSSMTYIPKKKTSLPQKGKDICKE
In short: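 Guinea pig lung membrane preparation; bound radioligand measured by filter scintillation after 1 h, loss of signal versus DMSO marking displacement. Compounds tested at 25 uM in duplicate, hits retested to max 50 uM.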

[18] = target: human Adenosine A1 Receptor (AdoRA1), ADORA1 (gene 134) (UniProt P30542); assay: NVS_GPCR_hAdoRA1: NovaScreen (NVS) G Protein-Coupled Receptor Assay for human Adenosine A1 Receptor (AdoRA1) (AID 2283254)
In short: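 Radioligand binding was run on human cortical membranes, cell-free, with filter-based scintillation counting 1 h after dosing. The primary screen was duplicate at 25 uM, followed by concentration series. Signal loss versus DMSO was fitted positive-direction.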

For `CCC(=O)O`, the AC50 [1] was 0.00683 µM (active).
In the case of `C=CC(C)(CCC=C(C)C)OC(C)=O` (configuration not stated), the AC50 [2] is reported as 46.5 µM (active).
In the case of `CC1=NN(c2ccccc2)C(=O)C1`, the AC50 [1] is reported as 28.2 µM (active).
With `CN(C)c1ccc(C(=C2C=CC(=[N+](C)C)C=C2)c2ccccc2)cc1` the AC50 [2] was 15 µM (active) and 12.5 µM (active) and the outcome [3] was “inactive”.
For `N=C(N)c1ccc(OCCCCCOc2ccc(C(=N)N)cc2)cc1`, the AC50 [4] was 0.0332 µM (active), the AC50 [5] was 7.19 µM (active) and the AC50 [6] was 6.42 µM (active). For the same compound, the outcome [7] was “inactive”, the outcome [8] was “inactive” and the AC50 [9] was 2.4 µM (active). The AC50 [10] was 0.954 µM (active), the outcome [11] was “inactive” and the AC50 [2] was 17.2 µM (active). For the same compound, the AC50 [12] was 3.18 µM (active) and the AC50 [13] was 23.2 µM (active).
`CN(C)CCOC(c1ccccc1)c1ccccc1` was tested, and the AC50 [4] was 8.46 µM (active), the AC50 [7] was 5.83 µM (active) and the AC50 [8] was 0.101 µM (active). The AC50 [10] was 0.574 µM (active) and the AC50 [2] was 13 µM (active).
With `CCCCCCCCCCCCOS(=O)(=O)O` the AC50 [14] was 29.3 µM (active), the AC50 [15] was 16.9 µM (active) and the outcome [6] was “inactive”. For the same compound, the outcome [16] was “inactive”, the AC50 [9] was 25 µM (active) and the AC50 [17] was 8.99 µM (active). The AC50 [11] was 9.77 µM (active) and the AC50 [12] was 25 µM (active).
With `CS(=O)(=O)c1ccc([C@@H](CC2CCCC2)C(=O)Nc2cnccn2)cc1Cl` the AC50 [5] was 25 µM (active), the outcome [17] was “inactive” and the outcome [18] was “inactive”.
